Screens from PubChem.
Pf growth 48h – inhibits P. falciparum growth in the first generation, 48 h | P. falciparum luciferase growth in erythrocytes, 48 h | hit rate 5.9% among 310,000 | Potency, µM (top dose mostly 28.7 µM), actives largely listed as inhibitors
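Parasite viability was followed by luminescence of a genomically integrated firefly luciferase. Cultures held 0.1% parasitemia at 2% hematocrit (final), incubated under 5% CO2 at 37 C.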
Pf growth 96h – P. falciparum growth inhibition at 96 hour, primary screen for plastid delayed-death inhibitors; hit rate 6.9% among 320,000; P. falciparum luciferase reporter growth, 96 h; Potency, µM (highest dose often 28.7 µM), most hits filed as inhibitors
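Infected RBCs, 2% Hct / 0.05% parasitemia final; luciferase-reporter P. falciparum; cpd 96 h, 37 C, 5% CO2; luciferase detection reagent; luminescence.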
Cycloheximide cs – counter-screen for Shiga toxin inhibitors: cycloheximide protein synthesis inhibition | cell reporter, cycloheximide protein synthesis inhibition counterscreen | max response, % | hit rate 12% among 300,000; in the data active = max response mostly above about 13%, no sharp cut-off; inactive = mostly below about 14%; also: read at 38.3 µM for the half of the compounds with a filed dose
HCV inhibitor – HCV inhibition. hit rate 3.4% among 340,000. AID 651820. Potency, µM (top dose mostly 41.8 µM), usual class: inhibitors. Huh7.5.1 HCVcc-Cre infection, luciferase reporter, 44 h
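After 44 h co-culture of compound, cells and HCVcc-Cre (~0.5 moi), substrate is added for 15 min at room temperature and luciferase measured over 15 sec. Cells were seeded at 1,000/well and pre-cultured 4 h.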
AMA1-RON2 inh – disrupts binding of P. falciparum AMA1 to RON2; Potency, µM (highest dose often 58.2 µM), hits mostly inhibitors; AlphaScreen AMA1-biotinylated RON2 peptide binding; hit rate 0.2% among 360,000; also: nearly all actives have a fitted effect of over 45% in size
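AMA1 (3D7) with his tag at 25 nM final met compounds first, then biotinylated RON2 peptide at 25 nM; detection used donor plus acceptor beads, 10 µg/mL apiece, read by AlphaScreen after 30 min at room temperature.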
Shiga inhibitor – Shiga toxin inhibition; Vero cells, Shiga toxin protein synthesis inhibition reporter; inhibition, % at 38.7 µM; hit rate 9.2% among 290,000; AID 2315; in the data active = inhibition mostly above about 28%, no sharp cut-off; inactive = mostly below about 43%
Numbers stand for hits; . = inactive; ? = inconclusive; / = no result given; [ ] = remark or other dose. Shown are actives, neighbours in structure and some others; about 21% of the full set was active somewhere. Unless noted, calls follow the shape of the dose curve; as a rule, active = well fitted curve in the direction sought with a large enough effect; inconclusive = small, poorly fitted or top-dose-only effect, or another doubt; inactive = no such curve, though single readings can be large; an effect the other way counts as inactive or inconclusive.

SMILES | Pf growth 48h | Pf growth 96h | Cycloheximide cs | HCV inhibitor | AMA1-RON2 inh | Shiga inhibitor
CC1(C(=O)NS(=O)(=O)C2CC2)CCCN(C(=O)c2cccnc2Oc2ccccc2)C1 (centres undefined) | / | / | / | / | . | /
CCOC(=O)Cc1csc(N/N=C/c2ccc(C(F)(F)F)cc2)n1 | . | . | 22.3 | . | . | .
COc1cccc(CN(C)Cc2cc(=O)oc3cc(O)c(Cl)cc23)c1 | / | . | . | . | ? | .
COCCN1C=C(C(=O)OC)C(c2cc3c(cc2Br)OCO3)C(C(=O)OC)=C1 | 5.9µM | ? | . | . | . | .
O=c1[nH]c(SCCc2ccccc2)nc2c1CCC2 | / | / | / | / | . | /
COc1ccc(S(=O)(=O)Oc2ccccc2C(=S)N2CCOCC2)cc1 | . | ? | . | / | / | .
CC(=O)Nc1nnc(COc2ccccc2)s1 | . | . | 21 | . | . | 55
CCOc1ccccc1-c1cc(C(=O)N/N=C/c2ccc3c(c2)OCO3)c2ccccc2n1 | 2.33µM | / | . | . | . | .
O=C(CCc1nnc(CCCCc2ccccc2)o1)NCCCc1cccnc1 | . | . | . | . | . | .
CC(=O)Nc1ccc(S(=O)(=O)N2CCN(c3cc(C)ccc3C)CC2)cc1 | . | 13µM | . | . | . | .
COc1ccc(S(=O)(=O)Nc2ncccn2)cc1 | . | . | . | . | . | .
NC(Cc1ccc(F)cc1)c1csc(Nc2ccc(C(=O)c3ccccc3)cc2)n1 (centres undefined) | / | / | / | / | . | /
O=C(NCCC(=O)N1CCCC1)c1ccccc1Cl | . | . | 18 | . | . | .
CCCCn1c(SCC(=O)NC(C)CC)nc2ccc(N3CCOCC3)cc2c1=O (centres undefined) | ? | ? | . | . | . | .
CCOC(=O)C1=C(C)N=C2SC(C)C(=O)N2C1c1ccc(C(=O)OC)cc1 (centres undefined) | . | 3.7µM | . | . | . | .
O=C(Nc1ccc(F)cc1)c1nn(-c2ccccc2)c(=O)cc1Cl | . | . | . | 6.31µM | . | .
CC1CCN(C(=O)COc2ccc(S(=O)(=O)N3CCOCC3)cc2)CC1 | ? | . | / | .[8.37 µM] | . | /
CS/C(Nc1cc(Cl)ccc1Cl)=C(/C#N)C(=O)c1ccco1 | 3.3µM | 5.9µM | . | . | . | .
COc1ccc(CCNC(=O)CS(=O)Cc2nc(-c3cccs3)oc2C)cc1OC (centres undefined) | ? | 8.3µM | . | . | . | .
Clc1cc2cccnc2c2ccccc12 | . | . | . | . | . | .
CCCCNc1nc(N)nc(-c2cc(Cl)ccc2O)n1 | . | . | 74 | ? | . | 79
COc1ccc(NS(=O)(=O)c2ccc(O)c(NC(=O)c3ccc(S(=O)(=O)N4CCCCCC4)cc3)c2)cc1 | . | . | . | . | . | .
CCCn1cnc2cc(NC(=O)c3cccs3)ccc21 | . | . | 29.0 | . | . | .
Cc1ccc(S(=O)(=O)N[C@@H](Cc2ccccc2)C(=O)N2CCC(C(=O)N[C@@H](CC(C)C)C(=O)O)CC2)cc1 | . | . | . | . | . | .
CCCNC(=O)C1(C)CCN(Cc2ccc(OC)c3ccccc23)C1 (centres undefined) | / | / | / | / | . | /
SMILES | Pf growth 48h | Pf growth 96h | Cycloheximide cs | HCV inhibitor | AMA1-RON2 inh | Shiga inhibitor
CCOC(=O)c1cc(S(=O)(=O)NCC2CCN(Cc3cccc(C)c3)CC2)cn1C | . | . | . | . | . | .
CCC1=Nc2cc(C(=O)N3CCC4(CC3)OCCO4)ccc2Sc2ccccc21 | ? | . | . | . | . | .
CN(C(=O)c1cccnc1)c1nnc(-c2cnccn2)s1 | . | ? | 27 | . | . | .
COc1ccccc1N1CCN(C2CCCN(C(=O)CCn3cncn3)C2)CC1 (centres undefined) | . | ? | . | . | . | .
CC(C)(C)OC(=O)CN1C(=O)S/C(=C\c2ccc(-c3cccc(C(=O)O)c3)o2)C1=O | . | . | 27.2 | / | / | 118.2
COc1cc(C(C)=O)ccc1OCC(O)Cn1nc(C)c(Br)c1C (centres undefined) | . | ? | . | ? | . | .
CCCn1c(SCC(=O)NCc2ccc(F)cc2)n[nH]c1=O | . | ? | . | . | . | .
Cc1cccc(NC(=O)NCCc2c[nH]c3ccccc23)c1 | . | . | . | . | . | .
C[C@@H]1CN([C@H](C)CO)C(=O)c2cc(NC(=O)Nc3ccc(C(F)(F)F)cc3)ccc2O[C@H]1CN(C)S(=O)(=O)c1ccc(Cl)cc1 | / | / | / | ? | . | /
CCc1ccc(/C=C2/C(=O)NC(=O)N2C(C)=O)cc1 | . | . | 37 | . | . | .
Brc1ccc(C2=NC(Cc3ccccc3)CO2)cc1 (centres undefined) | . | . | 52 | ? | . | 77
Oc1cc2c(cc1CN1CCN(c3ccccc3F)CC1)OCO2 | 9.28µM | ? | . | . | ? | .
Cc1ccc(F)cc1NC(=O)COC(=O)C1CCN(c2ccc(C(F)(F)F)cn2)CC1 | . | . | / | .[8.37 µM] | . | /
Clc1ccc(-n2ncc3c(N4CCCC4)ncnc32)cc1 | . | . | 77 | . | . | 120
COC(=O)[C@@H](NS(=O)(=O)c1cc(Br)ccc1Br)C(C)C | / | / | / | / | . | /
Cn1ncc(Cl)c1C(=O)Nc1nc2ccc(Cl)cc2s1 | . | . | 66 | ? | . | 56
Cc1oc(-c2ccc(Cl)cc2)nc1CS(=O)CC(=O)NCCCN(C)C1CCCCC1 (centres undefined) | ? | . | . | 10µM | . | .
COc1ccccc1CNC(=O)C1CCC(CNS(=O)(=O)c2ccc(C)cc2)CC1 (centres undefined) | ? | 7.4µM | . | ? | . | .
O=C(NNC(=O)c1cc2cc3ccccc3nc2s1)c1cccc(C(F)(F)F)c1 | . | . | . | . | . | .
CN(Cc1cnn(Cc2ccccc2)c1)C(=O)CN=C1NS(=O)(=O)c2ccccc21 | . | . | / | . | . | /
CC(=O)NC1C(O)O[C@H](C(=O)O)[C@@H](O)[C@@H]1O (some centres undefined) | / | / | . | / | / | .
Cc1ccc([C@H]2C[C@H](n3cc(C4CC4)nn3)[C@@H](O)CN2C(=O)C2CCCCC2)cc1 | / | / | / | / | . | /
CC(C)Cc1ccc(C(C)NC(=O)c2ccc(=O)[nH]c2)cc1 (centres undefined) | . | . | . | . | . | .
CC(O)c1cccc(NC(=O)CCCc2ccccc2)c1 (centres undefined) | . | . | . | . | . | 49
